According to PubChem BioAssay (Tox21):
Records with an inconclusive call do not appear. Entries that show only a call come without a potency. The source made the active and inactive calls. Calls follow the shape of the full dose curve.

Test: qHTS assay for small molecule disruptors of the mitochondrial membrane potential - cell viability (AID 720634);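 also: human HepG2 liver cancer cells; nearly all actives have a fitted effect of over 20% in size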
Settings: HepG2 viability, ATP luminescence (CellTiter-Glo), 1 h; series mostly up to 83.2 µM
In short: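 HepG2 cells seeded overnight at 37 C, then exposed to compound or DMSO for 1 hr at 37 C, 5% CO2. m-MPI dye added, then CellTiter-Glo for 30 min at room temperature; viability read as ATP luminescence.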
With NC1[C@H]2CN(c3nc4c(cc3F)c(=O)c(C(=O)O)cn4-c3ccc(F)cc3F)C[C@@H]12 (stereo not given in full) the Potency was “inactive”.
For C=C(C)CCCC(C)CCO (stereo not given), the Potency was “inactive”.
For C=CC(=O)[O-].C=CC(=O)[O-].[Zn+2], the Potency was “inactive”.
With CCC(OCCCOC)OC(C)=O (stereo not given) the Potency was “inactive”.
In the case of CCOC(=O)c1ccc(OCCN2C[C@H](O)[C@@H](O)[C@H](O)[C@H]2CO)cc1, the Potency is reported as “inactive”.
In the case of CC=C(Cl)Cl, the Potency is reported as “inactive”.
In the case of CC(C)C=O, the Potency is reported as “inactive”.
In the case of CCCCCCNC(=O)n1cc(F)c(=O)[nH]c1=O, the Potency is reported as “inactive”.
With COc1ccccc1N1CCN(CCCCNC(=O)c2ccc(-c3ccc(C(C)=O)cc3)cc2)CC1 the Potency was “inactive”.
For CCn1cc(C(=O)O)c(=O)c2cc(F)c(N3CCNCC3)cc21, the Potency was “inactive”.
In the case of CCCCCCCCCCC(=O)O, the Potency is reported as “inactive”.
For O=C1NC(=O)c2cc([N+](=O)[O-])ccc21, the Potency was “inactive”.
For OC(CCN1CCCC1)(c1ccccc1)C1CCCCC1 (stereo not given), the Potency was “inactive”.
For CC(=O)OCC[N+](C)(C)C, the Potency was “inactive”.
In the case of CCC=CC#N, the Potency is reported as “inactive”.
For O=c1c(O)c(-c2ccc(O)cc2)oc2cc(O)cc(O)c12, the Potency was “inactive”.
For CC/C=C1/OC(=O)c2ccccc21, the Potency was “inactive”.
For CC(=O)Nc1ccc(C)cc1C, the Potency was “inactive”.
For CN1CCCN=C1COC(=O)C(O)(c1ccccc1)C1CCCCC1 (stereo not given), the Potency was “inactive”.
In the case of O=C1c2ccccc2C(=O)c2c(O)c(O)cc(O)c21, the Potency is reported as “inactive”.
In the case of CC(CCC(=O)O)C(=O)O (stereo not given), the Potency is reported as “inactive”.
For C(=C\c1ccccc1)/c1ccccc1, the Potency was “inactive”.
With C=C(C)C(=O)OCCCCCCCCCCCCC the Potency was “inactive”.
With CCC1NC(=O)c2cc(S(N)(=O)=O)c(Cl)cc2N1 (stereo not given) the Potency was “inactive”.
For CC(C)C(O)(c1ccc(OC(F)(F)F)cc1)c1cncnc1 (stereo not given), the Potency was “inactive”.
With C1C[C@@H]2[C@H]3CC[C@H](C3)[C@@H]2C1 the Potency was “inactive”.
In the case of C=C(C)[C@@H]1CCC2=CCC[C@@H](C)[C@]2(C)C1, the Potency is reported as “inactive”.
In the case of Clc1cc(Cl)nc(Cl)n1, the Potency is reported as “inactive”.
For O[C@@H]1CO[C@H]2[C@@H]1OC[C@@H]2O, the Potency was “inactive”.
In the case of COc1cc(C(=O)NCCCCCC(=O)O)cc(OC)c1OC, the Potency is reported as “inactive”.
For CC(=O)[C@H]1[C@H](C#N)C[C@H]2[C@@H]3CC=C4C[C@@H](O)CC[C@]4(C)[C@H]3CC[C@@]21C, the Potency was “inactive”.
In the case of O=c1[nH]c2ccc(Cl)cc2o1, the Potency is reported as “inactive”.
In the case of CCC(=O)OC, the Potency is reported as “inactive”.
In the case of C=CC(=O)OCC1CC2CC1C1CCC(COC(=O)C=C)C21 (stereo not given), the Potency is reported as “inactive”.
With Cc1cc2c(OCC(CNC(C)(C)C)OC(=O)c3ccccc3)cccc2[nH]1 (stereo not given) the Potency was “inactive”.
